# Measured values from PubChem BioAssay (Tox21).
# Inconclusive results are not listed. Where a call stands in place of a potency, no number is given. Values without a mark were called inactive. The source made the active and inactive calls. Unless noted, calls come from the whole dose curve.
# Key:
# [1] = qHTS assay to identify small molecule antagonists of the vitamin D receptor (VDR) signaling pathway - cell viability counter screen (AID 743225; active = well fitted curve in the direction sought with a large enough effect in the repeat runs; an effect the other way counts as inactive or inconclusive; note: nearly all actives have a fitted effect of over 50% in size)
# Summary of the method: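 VDR-bla HEK 293T cells, 4 h pre-incubation at 37C, then compound plus 1-alpha,25-dihydroxyvitamin D3 (3 nM final) for 16 h. After the beta-lactamase FRET read, CellTiter-Glo was added to the same wells; luminescence after 30 min at room temperature.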
# [2] = qHTS assay to identify small molecule agonists of the NFkB signaling pathway - cell viability counter screen (AID 1159515); note: nearly all actives have a fitted effect of over 55% in size; note: potency is the fitted concentration of half-maximal effect; for activity, negative = cytotoxic: series mostly up to about 61 µM
# Summary of the method: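 Parallel cytotoxicity counter screen in ME-180 cells carrying an NFkB-response-element beta-lactamase reporter, 2,000 cells/well. Compound exposure lasted 5 hr at 37 C, 5% CO2. Cell viability was quantified by CellTiter-Glo luminescence.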
# [3] = qHTS assay to identify small molecule agonists of the endoplasmic reticulum stress response signaling pathway (AID 1159516; active = well fitted activation curve with a large enough effect in the signal ratio in the repeat runs, not every such curve was filed as active; the % refers to the signal ratio)
# Summary of the method: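 Using a HeLa line with an ESRE-driven beta-lactamase gene, agonist activity was measured by FRET substrate fluorescence (460 and 530 nm emission) after cells were treated with compounds for 5 hr at 37 C and 5% CO2.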
# [4] = qHTS assay to identify small molecule antagonists of the retinoid-related orphan receptor gamma (ROR-gamma) signaling pathway - cell viability counter screen (AID 1159520; active = well fitted curve in the direction sought with a large enough effect in the repeat runs; an effect the other way counts as inactive or inconclusive; note: nearly all actives have a fitted effect of over 50% in size)
# Summary of the method: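 Cytotoxicity was read from cellular ATP (CellTiter-Glo luminescence) after 16 hr at 37 C with 1 uM doxycycline induction. The inducer was added 2 hr after compound transfer to Tet-on ROR gamma CHO cells.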
# [5] = biological target: Nuclear receptor ROR-gamma (Homo sapiens) (UniProt P51449); experiment: qHTS assay to identify small molecule antagonists of the retinoid-related orphan receptor gamma (ROR-gamma) signaling pathway (AID 1159521; active = well fitted curve in the direction sought with a large enough effect in the repeat runs; an effect the other way counts as inactive or inconclusive; note: nearly all actives have a fitted effect of over 50% in size; note: potency is the fitted concentration of half-maximal effect;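 for activity change, negative = inhibition: CHO cells with doxycycline inducible ROR-gamma driving an RORE luciferase reporter; top concentration of the series differs between compounds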)
# Summary of the method: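 Tet-on RORγ CHO cells carrying a ROR response element–luciferase reporter were pretreated with compounds for 2 h, then induced with 1 uM (final) doxycycline hyclate for 16 h at 37 C. Antagonism was read as decreased ONE-Glo luminescence.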
# [6] = qHTS assay to identify small molecule agonists of the AP-1 signaling pathway - cell viability counter screen (AID 1159525); note: nearly all actives have a fitted effect of over 55% in size
# Summary of the method: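 Intracellular ATP by Cell Titer Glo luminescence (30 min, RT) in the same ME-180 AP-1-bla wells after the 5 h compound exposure at 37 °C. Normalised to tetra n-octyl ammonium bromide and DMSO controls.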
# [7] = qHTS assay to identify small molecule agonists of the AP-1 signaling pathway (AID 1159526)
# [8] = biological target: Retinoic acid receptor RXR-alpha (Homo sapiens) (UniProt P19793); experiment: qHTS assay to identify small molecule agonists of the RXR signaling pathway (AID 1159527); note: nearly all actives have a fitted effect of over 35% in size
# Summary of the method: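 GeneBLAzer RXR-alpha-UAS-bla HEK 293T cells in medium with 2% charcoal-stripped FBS, pre-incubated 5 hr at 37 C, then exposed to compounds 16 hr. Beta-lactamase reporter read by FRET substrate, 2 hr room temperature, 460/530 nm emission.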
# [9] = qHTS assay to identify small molecule agonists of the RXR signaling pathway - cell viability counter screen (AID 1159529; active = well fitted curve in the direction sought with a large enough effect in the repeat runs; an effect the other way counts as inactive or inconclusive; note: nearly all actives have a fitted effect of over 50% in size; note: potency is the fitted concentration of half-maximal effect; for activity change, negative = cytotoxicity: series mostly up to about 77 µM)
# Summary of the method: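 RXR-alpha-UAS-bla HEK 293T cells in medium with 2% charcoal-stripped FBS were preincubated 5 hr, then exposed to compounds for 16 hr at 37 C. Viability was read as CellTiter-Glo luminescence after 30 min at room temperature.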
# [10] = qHTS assay to identify small molecule agonists of the endoplasmic reticulum stress response signaling pathway - cell viability counter screen (AID 1159517)
# Summary of the method: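 ESRE-bla HeLa cells (1,500/well) were plated overnight at 37 C and exposed to compounds for 5 hr. After the 2 hr beta-lactamase substrate read, CellTiter-Glo went into the same wells, and luminescence was read after 30 min at room temperature.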
# Retinoic acid receptor RXR-alpha (Homo sapiens), sequence (P19793 whole entry, looked up): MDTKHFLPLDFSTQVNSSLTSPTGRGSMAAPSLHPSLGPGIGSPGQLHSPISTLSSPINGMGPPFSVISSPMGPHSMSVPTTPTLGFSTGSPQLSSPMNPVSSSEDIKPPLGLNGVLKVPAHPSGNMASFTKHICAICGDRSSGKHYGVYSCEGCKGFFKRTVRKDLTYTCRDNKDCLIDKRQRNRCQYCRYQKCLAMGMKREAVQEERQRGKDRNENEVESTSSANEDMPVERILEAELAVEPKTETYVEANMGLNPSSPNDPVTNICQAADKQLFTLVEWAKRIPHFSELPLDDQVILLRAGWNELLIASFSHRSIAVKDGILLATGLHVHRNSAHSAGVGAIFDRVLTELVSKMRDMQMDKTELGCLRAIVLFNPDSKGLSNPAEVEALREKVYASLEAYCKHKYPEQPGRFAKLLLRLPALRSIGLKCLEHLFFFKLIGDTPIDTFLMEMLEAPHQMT
smiles,measurement,setting,value
OC1CCCc2ccccc21 (stereo unspecified),Potency,[1],inactive
same,Potency,[2],inactive
same,Potency,[3],inactive
same,Potency,[4],inactive
same,Potency,[5],inactive
same,Potency,[6],inactive
same,Potency,[7],inactive
same,Potency,[8],inactive
same,Potency,[9],inactive
O=c1[nH]c(=O)n([C@H]2C[C@H](O)[C@@H](CO)O2)cc1F,Potency,[1],inactive
same,Potency,[2],inactive
same,Potency,[3],inactive
same,Potency,[4],inactive
same,Potency,[5],inactive
same,Potency,[6],inactive
same,Potency,[7],inactive
same,Potency,[8],inactive
same,Potency,[9],inactive
CC1(C)CCC[C@]2(C)[C@H]3CC(=O)O[C@]3(C)CC[C@@H]12,Potency,[1],inactive
same,Potency,[2],inactive
same,Potency,[3],inactive
same,Potency,[10],inactive
CCO[C@@H]1O[C@H](C(COCc2ccccc2)OCc2ccccc2)[C@H](OCc2ccccc2)[C@H]1O (stereo partly specified),Potency,[1],inactive
same,Potency,[2],21.3 µM (active)
same,Potency,[3],inactive
same,Potency,[10],inactive
CC(CO)Oc1ccccc1 (stereo unspecified),Potency,[2],inactive
same,Potency,[3],inactive
same,Potency,[4],inactive
same,Potency,[5],inactive
same,Potency,[6],inactive
same,Potency,[7],inactive
same,Potency,[8],inactive
same,Potency,[9],inactive
CC(C)NC[C@@H](O)COc1ccc(CC(N)=O)cc1,Potency,[2],inactive
same,Potency,[3],inactive
same,Potency,[4],inactive
same,Potency,[5],inactive
same,Potency,[6],inactive
same,Potency,[7],inactive
same,Potency,[9],inactive
Cc1cccc(C)c1NC(=O)c1ccc(N)cc1,Potency,[1],inactive
same,Potency,[2],inactive
same,Potency,[3],inactive
same,Potency,[4],inactive
same,Potency,[5],inactive
same,Potency,[6],inactive
same,Potency,[7],inactive
same,Potency,[8],inactive
same,Potency,[9],inactive
Cc1ccc(N/N=c2\c(=O)cc/c(=N\Nc3ccc(S(=O)(=O)O)cc3)c2=O)c(C)c1,Potency,[1],inactive
same,Potency,[2],inactive
same,Potency,[3],inactive
same,Potency,[4],inactive
same,Potency,[5],inactive
same,Potency,[6],inactive
same,Potency,[7],inactive
same,Potency,[8],inactive
same,Potency,[9],inactive
CCCCCc1ccc(Cl)cc1,Potency,[1],inactive
same,Potency,[2],inactive
same,Potency,[3],inactive
same,Potency,[4],inactive
same,Potency,[5],inactive
same,Potency,[6],inactive
same,Potency,[7],inactive
same,Potency,[8],inactive
same,Potency,[9],inactive
CCCC[P+](C)(CCCC)CCCC,Potency,[1],inactive
same,Potency,[2],inactive
same,Potency,[3],inactive
same,Potency,[4],inactive
same,Potency,[5],inactive
same,Potency,[6],inactive
same,Potency,[7],inactive
same,Potency,[8],inactive
same,Potency,[9],inactive
CCCCCCCCCCCCOCCOCCOCCOCCOCCOCCOCCOCCOCCO,Potency,[2],inactive
same,Potency,[3],inactive
same,Potency,[10],inactive
same,Potency,[9],16.9 µM (active)
CCCCCCOC(=O)C(C)CC (stereo unspecified),Potency,[1],inactive
same,Potency,[2],inactive
same,Potency,[3],inactive
same,Potency,[4],inactive
same,Potency,[5],inactive
same,Potency,[6],inactive
same,Potency,[7],inactive
same,Potency,[8],inactive
same,Potency,[9],inactive
Cc1ccc(C)cc1,Potency,[1],inactive
same,Potency,[2],inactive
same,Potency,[3],inactive
same,Potency,[4],inactive
same,Potency,[5],inactive
same,Potency,[6],inactive
same,Potency,[7],inactive
same,Potency,[8],inactive
same,Potency,[9],inactive
Cc1cc(-c2ccc(N=Nc3cc(S(=O)(=O)O)c4ccccc4c3N)c(C)c2)ccc1N=Nc1cc(S(=O)(=O)O)c2ccccc2c1N,Potency,[2],inactive
same,Potency,[3],inactive
same,Potency,[4],inactive
same,Potency,[5],30.8 µM (active)
same,Potency,[6],inactive
same,Potency,[7],inactive
same,Potency,[8],inactive
same,Potency,[9],inactive
CC(=O)Oc1cc2c(s1)CCN(C(C(=O)C1CC1)c1ccccc1F)C2 (stereo unspecified),Potency,[2],inactive
same,Potency,[3],inactive
same,Potency,[4],inactive
same,Potency,[5],inactive
same,Potency,[6],inactive
same,Potency,[7],inactive
same,Potency,[9],inactive
CC(C)CCOC(=O)/C=C/c1ccccc1,Potency,[1],inactive
same,Potency,[2],inactive
same,Potency,[3],inactive
same,Potency,[4],inactive
same,Potency,[5],inactive
same,Potency,[6],inactive
same,Potency,[7],inactive
same,Potency,[8],inactive
same,Potency,[9],inactive
NC(=O)c1cccc([N+](=O)[O-])c1,Potency,[1],inactive
same,Potency,[2],inactive
same,Potency,[3],inactive
same,Potency,[4],inactive
same,Potency,[5],inactive
same,Potency,[6],inactive
same,Potency,[7],inactive
same,Potency,[8],inactive
same,Potency,[9],inactive
Cc1c(F)c(N2CCNC(C)C2)cc2c1c(=O)c(C(=O)O)cn2C1CC1 (stereo unspecified),Potency,[1],inactive
same,Potency,[2],inactive
same,Potency,[3],inactive
same,Potency,[4],inactive
same,Potency,[5],inactive
same,Potency,[6],inactive
same,Potency,[7],inactive
same,Potency,[9],inactive
CC(C)Cn1cnc2c(N)nc3ccccc3c21,Potency,[1],inactive
same,Potency,[2],inactive
same,Potency,[3],inactive
same,"activity, negative = cytotoxicity",[4],-2.84% [at 19 µM]
same,"activity change, negative = inhibition",[5],5.43% [at 19 µM]
same,"viability change, negative = cytotoxic",[6],9.4% [at 15.8 µM]
same,activation,[8],13.7% [at 15.8 µM]
same,"activity change, negative = cytotoxicity",[9],1.15% [at 15.8 µM]
O=C(O)O,"viability change, negative = cytotoxic",[1],-0.215% [at 6.95 µM]
same,"activity, negative = cytotoxic",[2],-3.19% [at 6.95 µM]
same,activation,[3],-2.74% [at 6.95 µM]
same,"activity, negative = cytotoxicity",[4],0.616% [at 8.39 µM]
same,Potency,[5],2.96 µM (active)
CCO[Si](OCC)(OCC)OCC,Potency,[1],inactive
same,Potency,[2],inactive
same,Potency,[3],inactive
same,Potency,[4],inactive
same,Potency,[5],inactive
same,Potency,[6],inactive
same,Potency,[7],inactive
same,Potency,[9],inactive
FC(F)(F)c1cccc(Cl)c1,Potency,[2],inactive
same,Potency,[3],inactive
same,Potency,[4],inactive
same,Potency,[6],inactive
same,Potency,[7],inactive
same,Potency,[8],inactive
same,Potency,[9],inactive
C=CC(C)(CCC=C(C)C)OC=O (stereo unspecified),Potency,[2],inactive
same,Potency,[3],inactive
same,Potency,[4],inactive
same,Potency,[5],inactive
same,Potency,[7],inactive
same,Potency,[8],inactive
same,Potency,[9],inactive
CCc1cccc(CC)c1NC(=O)CN(CC(=O)O)CC(=O)O,Potency,[1],inactive
same,Potency,[2],inactive
same,Potency,[3],inactive
same,Potency,[4],inactive
same,Potency,[6],inactive
same,Potency,[7],inactive
same,Potency,[8],inactive
same,Potency,[9],inactive
C=Cc1cccc(C)c1,Potency,[1],inactive
same,Potency,[2],inactive
same,Potency,[3],inactive
same,Potency,[4],inactive
same,Potency,[6],inactive
same,Potency,[7],inactive
same,Potency,[8],inactive
same,Potency,[9],inactive
